Screening data deposited in PubChem BioAssay by National Center for Advancing Translational Sciences (NCATS).
Hits are enriched below; roughly 12% of the tested compounds scored in any of these assays.
Gal4-VP16 FLuc: counter-screen for ROR gamma inhibitors: Gal4-VP16 reporter. Drosophila S2 Gal4-VP16 UAS-luciferase, luminescence, 20 h. Potency, µM (series often up to 53.6 µM), without a hit: top-dose activity, negative = inhibition, hits mostly inhibitors. 310,000 tested, 3.5% active;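 note: Gal4-VP16 expression switched on by copper sulfate through the metallothionein promoter; nearly all actives have a fitted effect of over 50% in size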
Sfp inh: blocks B. subtilis Sfp PPTase activity | Biochemical Sfp PPTase activity, qHTS | Potency, µM, for inactives: largest response in the series, negative = inhibition, usual class: inhibitors | 310,000 tested, 3.5% active | AID 1490;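 note: the enzyme is Sfp with the accession as filed and its product quenches rhodamine fluorescence; 0% = enzyme reaction without inhibitor and -100% = no enzyme wells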
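Reaction rates are the 30-min fluorescence difference (ex 525, em 598 nm) in wells containing 15 nM Sfp, 5 uM rhodamine-CoA and 12.5 uM BHQ-2-YbbR at pH 7.6 with 10 mM MgCl2.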
ALDH1A1 block: inhibitors of human aldehyde dehydrogenase 1A1 | 220,000 tested, 7.3% active | P00352 | Potency, µM (series often up to 75.3 µM), for inactives: at the top dose activity, negative = inhibition, usual class: inhibitors | AID 1030 | Purified ALDH1A1, NADH fluorescence, propionaldehyde substrate; active = well fitted inhibition curve with a large enough effect, not every such curve was filed as active; inconclusive = small, poorly fitted or top-dose-only effect, or another doubt; inactive = no such curve, though single readings can be large or run the other way;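 note: plate controls were no enzyme wells and a reference inhibitor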
Target sequence (P00352 whole entry, looked up): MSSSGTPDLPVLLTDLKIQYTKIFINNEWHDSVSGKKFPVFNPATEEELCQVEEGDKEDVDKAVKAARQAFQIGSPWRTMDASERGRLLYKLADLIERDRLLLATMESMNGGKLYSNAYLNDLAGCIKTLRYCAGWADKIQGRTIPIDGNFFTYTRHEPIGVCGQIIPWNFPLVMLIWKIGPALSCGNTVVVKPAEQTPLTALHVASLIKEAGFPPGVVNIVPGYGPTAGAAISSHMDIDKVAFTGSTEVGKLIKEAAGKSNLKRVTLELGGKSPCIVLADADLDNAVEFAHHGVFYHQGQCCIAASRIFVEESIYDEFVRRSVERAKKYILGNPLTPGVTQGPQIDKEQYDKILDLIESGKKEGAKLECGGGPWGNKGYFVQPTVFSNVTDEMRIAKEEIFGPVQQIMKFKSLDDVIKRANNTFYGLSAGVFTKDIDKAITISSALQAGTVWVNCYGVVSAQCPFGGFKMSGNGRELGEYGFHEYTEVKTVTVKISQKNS
PLK1 PBD block: PLK1 (human) polo-box domain binding inhibition | P53350 | 360,000 tested, 2.8% active | Potency, µM, inactives show max response, negative = inhibition, actives largely listed as inhibitors | Plk1 PBD binding of FITC phosphopeptide, fluorescence polarization; note: series mostly up to about 57 µM; nearly all actives have a fitted effect of over 65% in size
RORg inh: blocks mouse ROR gamma transcriptional activity | Potency, µM (top dose mostly 53.6 µM), without a hit: at the top dose activity change, negative = inhibition, usual class: inhibitors | P51450 | Drosophila S2 Gal4-RORgamma UAS-luciferase reporter, 20 h | AID 2551 | 310,000 tested, 5.4% active; note: nearly all actives have a fitted effect of over 60% in size
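Schneider cells (Drosophila), stable Gal4 DBD–ROR gamma + UAS-luc; 1 hr cmpd preincubation; Cu2+ induction 700 uM final; 20 hr ambient; luminescence.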
Starred values were filed as active, the others as inactive; [ ] = another dose, or the depositor's remark. Unless noted, calls come from the whole dose curve; as a rule, active = well fitted curve in the direction sought with a large enough effect; inconclusive = small, poorly fitted or top-dose-only effect, or another doubt; inactive = no such curve, though single readings can be large; an effect the other way counts as inactive or inconclusive. Unless noted, % is set by controls: 0 for no effect and ±100 for the full control effect; potency is the fitted concentration of half-maximal effect.

What do the screens show for `COc1ccccc1NC(=S)NCc1ccc(F)cc1`?
Gal4-VP16 FLuc: inconclusive; Sfp inh: 20.1%; PLK1 PBD block: -16.7%; RORg inh: 31.6µM*

Results for COc1cccc(CNS(=O)(=O)c2ccc(-n3cnnn3)c(C)c2)c1 ?
Gal4-VP16 FLuc: 4.3%; Sfp inh: 7.5%; PLK1 PBD block: -24.3%; RORg inh: 28.1%

What do the screens show for `CCOC(=O)c1c(CC(C)C)csc1/N=C/C1C(=O)CC(C)(C)CC1=O`?
Gal4-VP16 FLuc: 14.2%; Sfp inh: 0.6%; ALDH1A1 block: 6.31µM*; PLK1 PBD block: 12.2%; RORg inh: 20.4%

How did COC(=O)C[C@H]1C=C[C@@H](NC(=O)C2CC2)[C@@H](CO)O1 do in these assays?
PLK1 PBD block: -8.3%

What do the screens show for `COC(=O)c1ccc(C)c(NS(=O)(=O)c2ccc3c(c2)OCCO3)c1`?
Gal4-VP16 FLuc: inconclusive; Sfp inh: 15.5%; ALDH1A1 block: 7.94µM*; PLK1 PBD block: -5.2%; RORg inh: inconclusive

What do the screens show for `S=C(NCCc1ccccc1)NN=C1CCCCCC1`?
Gal4-VP16 FLuc: 0.6%; Sfp inh: 17.9%; ALDH1A1 block: 0.9%; PLK1 PBD block: 26.7µM*; RORg inh: -15.0%

How did CC(C)(C)NC(=O)CCN(/N=C/c1ccccc1O)C1=NS(=O)(=O)c2ccccc21 do in these assays?
Gal4-VP16 FLuc: -2.5%; Sfp inh: 7.2%; PLK1 PBD block: -23.0%; RORg inh: 14.1%

Results for N[C@@H](Cn1cc(I)c(=O)n(Cc2ccc(C(=O)O)cc2)c1=O)C(=O)O ?
Gal4-VP16 FLuc: -0.4%; Sfp inh: -15.4%; ALDH1A1 block: 0.0%; RORg inh: 0.7%

How did CSC1=NC=C(C#N)C2=NC(c3ccc(Cl)cc3)NN12 (centres undefined) do in these assays?
PLK1 PBD block: -19.4%

How did Cc1ccc(Nc2nc(NCCO)nc3c2cnn3C)cc1Cl do in these assays?
Gal4-VP16 FLuc: -29.9%; Sfp inh: 3.0%; PLK1 PBD block: 18.9µM*; RORg inh: inconclusive

What do the screens show for `CC(C)N(Cc1nc(-c2ccc3c(c2)OCO3)no1)Cc1nccn1C`?
Gal4-VP16 FLuc: -7.8%; Sfp inh: 10.6%; ALDH1A1 block: -7.1%; PLK1 PBD block: -13.7%; RORg inh: 14.1µM*

How did CNC(=S)N1N=C(c2ccc(C)cc2)CC1c1ccc(Br)cc1 (centres undefined) do in these assays?
Gal4-VP16 FLuc: 7.3%; Sfp inh: 8.0%; ALDH1A1 block: -2.6%; PLK1 PBD block: 0.5%; RORg inh: -94.5%

What do the screens show for `O=C(O)[C@@H](O)[C@@H](O)[C@@H](O)[C@@H](O)C(=O)O` (tested in a mixture with another compound)?
Gal4-VP16 FLuc: -6.0%[17 µM]; Sfp inh: 9.5%; ALDH1A1 block: 26.8%[20.9 µM]; RORg inh: -33.3%[16.9 µM]

Results for O=C(N/N=C/c1cccc([N+](=O)[O-])c1)c1ccc2nc[nH]c2c1 ?
Gal4-VP16 FLuc: -0.8%; Sfp inh: -12.2%; ALDH1A1 block: 11.2µM*; PLK1 PBD block: -12.6%; RORg inh: -4.5%

Results for CC(C)(C)c1ccc(C(=O)N2CCC2(C)C(=O)Nc2cccc(C#N)c2)cc1 (centres undefined) ?
PLK1 PBD block: -6.2%

Results for N#C/C(C(=O)c1ccccc1)=C1/SC=C(N)N1c1ccccc1 ?
Gal4-VP16 FLuc: -2.1%; Sfp inh: 35.5µM*; ALDH1A1 block: 3.16µM*; RORg inh: 7.8%

Results for CC(=O)c1cccc(NC(=S)Nc2ccc(F)cc2)c1 ?
Gal4-VP16 FLuc: 8.8%; Sfp inh: 3.1%; PLK1 PBD block: -18.1%; RORg inh: -4.1%

Results for C/C=C(/CC[C@@H](C)[C@H]1CCC2C3=CC[C@H]4[C@H](C)[C@@H](O)CC[C@]4(C)C3CC[C@@]21C)C(C)C (some centres undefined) ?
Gal4-VP16 FLuc: -3.7%; Sfp inh: -0.7%; ALDH1A1 block: inconclusive; RORg inh: -21.8%

What do the screens show for `COc1ccc(-c2noc(CN(C(=O)c3ccc4c(c3)OCO4)C(C)C)n2)cc1`?
Gal4-VP16 FLuc: 5.2%; Sfp inh: 1.7%; PLK1 PBD block: 0.5%; RORg inh: 37.1%

What do the screens show for `Cc1cccc(C)c1NC(=S)NC(=O)c1cccc(Cl)c1`?
PLK1 PBD block: 3.8%
